Laboratory results as given in the supplement of paper PMC11732987, “Enantioselective OTUD7B fragment discovery through chemoproteomics screening and high-throughput optimisation” (Communications Chemistry, 2025).

Legend:
Test in all cases: log2 ratio of Biotin-Ahx-Ub-VS probe labelling (fragment/DMSO); higher = less target engagement (more negative = stronger competition), active = hit call of the paper (q ≤ 0.05, log2 ratio ≤ -1)
Details in all cases: compound concentration: 200 uM; treatment time: 3 h
USP19 = target: T1, USP19 (UniProt O94966)
T1 sequence (whole entry): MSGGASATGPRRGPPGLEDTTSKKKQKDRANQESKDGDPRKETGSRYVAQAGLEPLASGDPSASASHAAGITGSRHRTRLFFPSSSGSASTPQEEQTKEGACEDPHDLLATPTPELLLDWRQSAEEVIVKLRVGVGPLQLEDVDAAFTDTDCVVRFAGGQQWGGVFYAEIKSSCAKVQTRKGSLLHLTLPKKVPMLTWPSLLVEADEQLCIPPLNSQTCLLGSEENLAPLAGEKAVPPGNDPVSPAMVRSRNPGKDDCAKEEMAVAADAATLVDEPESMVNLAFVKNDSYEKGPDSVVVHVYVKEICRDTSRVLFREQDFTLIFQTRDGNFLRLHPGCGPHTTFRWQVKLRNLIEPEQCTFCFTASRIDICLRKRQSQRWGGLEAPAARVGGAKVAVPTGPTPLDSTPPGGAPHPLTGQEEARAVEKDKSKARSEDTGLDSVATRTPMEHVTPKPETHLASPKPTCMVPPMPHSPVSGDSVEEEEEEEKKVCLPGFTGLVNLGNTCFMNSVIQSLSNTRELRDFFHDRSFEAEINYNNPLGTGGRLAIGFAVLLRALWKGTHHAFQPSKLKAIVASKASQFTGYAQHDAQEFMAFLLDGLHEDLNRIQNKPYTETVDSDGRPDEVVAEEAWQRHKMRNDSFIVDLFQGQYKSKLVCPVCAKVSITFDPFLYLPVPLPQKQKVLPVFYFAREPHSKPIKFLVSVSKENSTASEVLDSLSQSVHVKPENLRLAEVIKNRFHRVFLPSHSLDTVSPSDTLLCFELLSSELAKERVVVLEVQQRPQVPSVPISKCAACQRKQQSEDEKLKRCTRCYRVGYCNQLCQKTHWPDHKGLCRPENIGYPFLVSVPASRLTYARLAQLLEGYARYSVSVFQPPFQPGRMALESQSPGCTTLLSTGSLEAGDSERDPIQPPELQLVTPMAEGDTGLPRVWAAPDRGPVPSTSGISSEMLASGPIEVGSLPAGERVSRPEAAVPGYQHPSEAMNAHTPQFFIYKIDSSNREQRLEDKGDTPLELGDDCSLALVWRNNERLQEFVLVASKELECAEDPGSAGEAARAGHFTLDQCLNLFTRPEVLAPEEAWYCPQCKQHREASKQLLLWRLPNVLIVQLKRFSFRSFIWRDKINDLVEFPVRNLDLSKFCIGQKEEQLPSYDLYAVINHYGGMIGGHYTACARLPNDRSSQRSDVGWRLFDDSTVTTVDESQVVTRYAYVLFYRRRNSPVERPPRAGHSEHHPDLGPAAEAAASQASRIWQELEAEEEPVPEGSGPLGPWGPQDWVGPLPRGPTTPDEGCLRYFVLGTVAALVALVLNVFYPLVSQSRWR
Method in brief: (§1)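 Each value is an average log2 ratio of fragment to vehicle, tested by unpaired t-test. The underlying Spectronaut label-free quantities were global-median-normalised, and only proteins with ≥2 unique peptides were included. Triplicate HEK293T lysate samples (495 µg) were exposed to fragment at 200 µM or vehicle for 3 h, then to Biotin-Ahx-Ub-VS at 0.5 µM final for 1 h, before NeutrAvidin enrichment of labelled DUBs, LysC and trypsin digestion, and diaPASEF LC-MS/MS.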

USP24 = USP24 (UniProt Q9UPU5)
Method in brief: as §1

USP25 = target: T2, USP25 (UniProt Q9UHP3)
T2 sequence (whole entry): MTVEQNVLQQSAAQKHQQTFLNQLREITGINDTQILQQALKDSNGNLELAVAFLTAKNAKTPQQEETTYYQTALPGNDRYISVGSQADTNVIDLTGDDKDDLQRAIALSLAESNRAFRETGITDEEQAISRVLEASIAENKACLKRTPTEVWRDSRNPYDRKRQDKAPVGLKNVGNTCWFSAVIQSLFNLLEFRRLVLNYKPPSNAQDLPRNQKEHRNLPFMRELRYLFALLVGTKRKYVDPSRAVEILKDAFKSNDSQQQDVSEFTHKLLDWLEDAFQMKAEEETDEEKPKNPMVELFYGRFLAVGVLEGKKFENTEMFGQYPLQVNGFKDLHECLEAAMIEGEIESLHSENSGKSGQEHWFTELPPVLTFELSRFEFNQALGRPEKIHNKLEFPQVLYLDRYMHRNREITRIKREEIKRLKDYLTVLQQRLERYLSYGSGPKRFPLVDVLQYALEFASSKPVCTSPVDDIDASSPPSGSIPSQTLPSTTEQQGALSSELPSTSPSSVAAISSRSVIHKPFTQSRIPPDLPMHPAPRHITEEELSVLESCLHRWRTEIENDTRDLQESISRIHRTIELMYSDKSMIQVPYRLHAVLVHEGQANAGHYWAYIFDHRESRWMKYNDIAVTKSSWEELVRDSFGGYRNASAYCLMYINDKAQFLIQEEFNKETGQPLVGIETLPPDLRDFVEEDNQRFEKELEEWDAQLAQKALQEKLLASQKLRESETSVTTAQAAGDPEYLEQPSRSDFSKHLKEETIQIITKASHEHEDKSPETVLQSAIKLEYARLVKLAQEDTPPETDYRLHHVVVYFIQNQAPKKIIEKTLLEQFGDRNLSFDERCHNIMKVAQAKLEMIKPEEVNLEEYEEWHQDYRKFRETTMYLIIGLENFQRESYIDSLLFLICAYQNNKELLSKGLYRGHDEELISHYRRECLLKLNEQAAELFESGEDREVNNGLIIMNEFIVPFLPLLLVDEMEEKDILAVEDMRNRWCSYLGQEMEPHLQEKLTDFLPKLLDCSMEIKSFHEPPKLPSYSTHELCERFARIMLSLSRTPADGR
Method in brief: as §1

USP28 = target: T3, USP28 (UniProt Q96RU2)
T3 sequence (whole entry): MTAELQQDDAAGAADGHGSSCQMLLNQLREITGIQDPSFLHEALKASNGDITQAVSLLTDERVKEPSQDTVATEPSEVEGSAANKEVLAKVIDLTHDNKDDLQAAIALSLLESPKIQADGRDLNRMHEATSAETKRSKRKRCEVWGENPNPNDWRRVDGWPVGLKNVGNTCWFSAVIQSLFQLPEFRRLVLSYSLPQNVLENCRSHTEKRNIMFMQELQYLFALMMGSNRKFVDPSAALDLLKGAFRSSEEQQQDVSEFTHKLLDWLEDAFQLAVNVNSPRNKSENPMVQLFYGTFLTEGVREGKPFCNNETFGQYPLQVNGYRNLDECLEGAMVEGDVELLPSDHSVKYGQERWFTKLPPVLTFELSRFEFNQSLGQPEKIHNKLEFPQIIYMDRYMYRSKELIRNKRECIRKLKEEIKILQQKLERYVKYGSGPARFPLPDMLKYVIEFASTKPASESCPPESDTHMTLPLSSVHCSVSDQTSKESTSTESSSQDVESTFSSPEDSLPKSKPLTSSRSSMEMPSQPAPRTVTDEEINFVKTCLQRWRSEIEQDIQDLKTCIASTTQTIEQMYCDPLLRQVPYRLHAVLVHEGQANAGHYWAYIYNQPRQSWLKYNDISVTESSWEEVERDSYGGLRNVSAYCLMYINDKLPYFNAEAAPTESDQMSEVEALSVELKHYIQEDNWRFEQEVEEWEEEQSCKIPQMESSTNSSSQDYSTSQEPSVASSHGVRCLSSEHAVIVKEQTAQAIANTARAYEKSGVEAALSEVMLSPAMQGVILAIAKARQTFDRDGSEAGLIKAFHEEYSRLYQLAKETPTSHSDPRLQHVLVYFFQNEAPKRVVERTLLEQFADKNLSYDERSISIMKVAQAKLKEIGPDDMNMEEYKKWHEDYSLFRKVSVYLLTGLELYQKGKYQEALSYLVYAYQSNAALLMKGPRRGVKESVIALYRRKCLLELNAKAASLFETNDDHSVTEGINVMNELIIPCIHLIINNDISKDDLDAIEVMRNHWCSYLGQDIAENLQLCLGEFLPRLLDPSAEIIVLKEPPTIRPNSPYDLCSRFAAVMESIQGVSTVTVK
Method in brief: as §1

Measured: log2 ratio of Biotin-Ahx-Ub-VS probe labelling

USP24, sequence (Q9UPU5 whole entry): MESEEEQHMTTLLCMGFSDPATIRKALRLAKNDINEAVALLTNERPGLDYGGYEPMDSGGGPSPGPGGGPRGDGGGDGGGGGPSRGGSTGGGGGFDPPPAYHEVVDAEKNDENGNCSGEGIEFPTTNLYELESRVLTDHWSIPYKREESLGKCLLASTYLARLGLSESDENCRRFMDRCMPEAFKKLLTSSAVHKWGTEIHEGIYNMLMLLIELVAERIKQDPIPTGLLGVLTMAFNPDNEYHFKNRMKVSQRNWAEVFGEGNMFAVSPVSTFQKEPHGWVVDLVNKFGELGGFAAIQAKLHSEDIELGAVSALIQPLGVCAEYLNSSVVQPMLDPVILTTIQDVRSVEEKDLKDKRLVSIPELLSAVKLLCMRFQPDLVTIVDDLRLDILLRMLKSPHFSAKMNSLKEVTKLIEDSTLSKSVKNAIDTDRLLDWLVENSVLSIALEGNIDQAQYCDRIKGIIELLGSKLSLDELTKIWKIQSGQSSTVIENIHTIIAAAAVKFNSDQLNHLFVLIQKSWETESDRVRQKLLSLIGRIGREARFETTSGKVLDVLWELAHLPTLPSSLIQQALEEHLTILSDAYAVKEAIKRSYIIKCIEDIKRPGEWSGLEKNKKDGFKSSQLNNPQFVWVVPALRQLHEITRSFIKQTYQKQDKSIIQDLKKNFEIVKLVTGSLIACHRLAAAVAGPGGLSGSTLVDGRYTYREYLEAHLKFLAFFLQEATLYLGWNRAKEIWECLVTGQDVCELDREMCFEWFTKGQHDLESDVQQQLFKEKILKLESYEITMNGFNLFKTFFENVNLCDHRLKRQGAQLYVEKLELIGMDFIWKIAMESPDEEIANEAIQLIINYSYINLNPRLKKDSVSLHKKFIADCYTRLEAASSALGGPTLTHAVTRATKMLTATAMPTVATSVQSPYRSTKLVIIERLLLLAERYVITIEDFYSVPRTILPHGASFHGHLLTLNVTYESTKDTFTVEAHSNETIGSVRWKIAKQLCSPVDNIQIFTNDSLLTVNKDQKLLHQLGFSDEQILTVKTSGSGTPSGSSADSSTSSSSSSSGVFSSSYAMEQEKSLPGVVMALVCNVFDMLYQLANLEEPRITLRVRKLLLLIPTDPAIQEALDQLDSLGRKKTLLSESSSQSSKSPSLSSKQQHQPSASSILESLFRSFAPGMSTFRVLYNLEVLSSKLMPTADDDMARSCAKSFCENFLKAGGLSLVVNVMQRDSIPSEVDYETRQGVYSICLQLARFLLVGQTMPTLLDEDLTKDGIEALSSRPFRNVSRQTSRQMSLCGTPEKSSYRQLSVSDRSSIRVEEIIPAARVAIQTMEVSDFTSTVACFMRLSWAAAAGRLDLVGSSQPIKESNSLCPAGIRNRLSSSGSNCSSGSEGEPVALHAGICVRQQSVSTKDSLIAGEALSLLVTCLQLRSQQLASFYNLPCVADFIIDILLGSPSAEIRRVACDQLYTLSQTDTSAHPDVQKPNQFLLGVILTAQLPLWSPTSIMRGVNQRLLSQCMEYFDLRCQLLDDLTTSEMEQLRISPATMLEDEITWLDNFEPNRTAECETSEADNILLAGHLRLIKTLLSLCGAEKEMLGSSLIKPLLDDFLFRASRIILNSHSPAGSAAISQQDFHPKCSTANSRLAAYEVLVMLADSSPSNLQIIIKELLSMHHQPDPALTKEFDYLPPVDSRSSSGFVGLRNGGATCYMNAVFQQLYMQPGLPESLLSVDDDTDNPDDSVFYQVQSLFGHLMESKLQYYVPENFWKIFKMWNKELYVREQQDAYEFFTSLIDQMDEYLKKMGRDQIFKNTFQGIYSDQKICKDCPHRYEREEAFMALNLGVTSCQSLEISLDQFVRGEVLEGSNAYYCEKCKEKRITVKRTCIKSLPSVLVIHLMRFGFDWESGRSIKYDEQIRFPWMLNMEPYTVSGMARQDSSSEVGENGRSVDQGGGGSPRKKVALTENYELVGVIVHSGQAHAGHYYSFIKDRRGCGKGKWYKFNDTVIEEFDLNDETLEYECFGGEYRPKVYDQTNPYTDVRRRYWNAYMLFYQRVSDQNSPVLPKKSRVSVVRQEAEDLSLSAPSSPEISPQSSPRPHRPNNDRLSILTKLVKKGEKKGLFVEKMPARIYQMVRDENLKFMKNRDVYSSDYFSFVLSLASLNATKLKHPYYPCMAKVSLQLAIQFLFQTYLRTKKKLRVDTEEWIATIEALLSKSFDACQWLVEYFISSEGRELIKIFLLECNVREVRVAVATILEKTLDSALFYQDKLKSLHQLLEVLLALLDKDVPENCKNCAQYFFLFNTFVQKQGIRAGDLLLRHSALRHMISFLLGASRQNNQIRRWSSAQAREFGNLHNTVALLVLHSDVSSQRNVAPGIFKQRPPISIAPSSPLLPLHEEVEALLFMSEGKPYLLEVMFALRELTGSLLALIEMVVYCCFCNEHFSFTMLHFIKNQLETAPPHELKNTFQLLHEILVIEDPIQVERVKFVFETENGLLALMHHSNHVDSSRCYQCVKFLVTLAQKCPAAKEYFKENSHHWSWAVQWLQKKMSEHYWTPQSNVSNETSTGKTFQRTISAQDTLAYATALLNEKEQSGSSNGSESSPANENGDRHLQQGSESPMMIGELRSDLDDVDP

O=C(CCl)N1CCCC1c1ccsc1 (centres undefined)
inactive: USP19 -0.475 | USP24 -0.738 | USP25 -0.456 | USP28 -0.704
